The values that follow come from PubChem BioAssay (NCI).

Some test systems named below: HCT-15 colon; HT29 colon; SNB-75 CNS; SNB-19 CNS; U251 CNS; PC-3 prostate; SK-MEL-5 melanoma; UACC-62 melanoma; LOX IMVI melanoma; SK-MEL-28 melanoma; SK-MEL-2 melanoma; EKVX NSCLC; SN12C renal; UO-31 renal; TK-10 renal; ACHN renal; CAKI-1 renal; A498 renal; CCRF-CEM leukemia; MOLT-4 leukemia.
What all share (assay): NCI-60 one-dose screen, 48 h (100 = growth as untreated, 0 = no growth, -100 = all killed)
Settings in all cases: 10 µM

The panel holds about 83,000 compounds, 20% with a hit somewhere; the sample as a whole holds those more often.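 Note: values are percent growth. 100 is the growth of untreated cells, values between 100 and 0 indicate rising inhibition; between -100 and 0 indicates cell death.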 Unmarked numbers belong to inactive results. Active and inactive are the calls of the source. Rule for the calls: active = growth percent below 10; inactive = the rest.

Take `Cc1noc2c(Cc3ccccc3)nn(CC(=O)N/N=C/c3ccc(Cl)cc3)c(=O)c12`: the growth with HCT-15 colon is 86.3%; in the experiment with HT29 colon it was 65.8%; in the experiment with SNB-75 CNS, -3.5% (active); with SNB-19 CNS, 71.3%; in the experiment with U251 CNS, 21.6%; with PC-3 prostate it was 76.4%. Besides, the growth was 85.5% in the experiment with SK-MEL-5 melanoma; 92.9% in the experiment on UACC-62 melanoma; 48.7% in the experiment on LOX IMVI melanoma; 104% with SK-MEL-28 melanoma; 94.3% with SK-MEL-2 melanoma; 72.9% with EKVX NSCLC. For the same compound, the growth was 7.85% (active) in the experiment on SN12C renal; -40.5% (active) in the experiment on UO-31 renal; 4.87% (active) with TK-10 renal; -16.5% (active) with ACHN renal; 38.5% with CAKI-1 renal; -58.1% (active) in the experiment with A498 renal. The growth in the experiment on CCRF-CEM leukemia was 97.3%; in the experiment with MOLT-4 leukemia, 102%.
With `CO[C@H]1CSS[C@@H]1Cn1nc(-c2ccc(Oc3ccccc3)cc2)c2c(N)ncnc21`, the growth is 22.1% in the experiment on HCT-15 colon; 17.2% in the experiment on HT29 colon; 104% in the experiment with SNB-75 CNS; 29.6% with SNB-19 CNS; 24.6% in the experiment on U251 CNS; 41.2% with PC-3 prostate. For the same compound, the growth was -4.24% (active) in the experiment with SK-MEL-5 melanoma; -69.5% (active) with UACC-62 melanoma; 36.8% in the experiment with LOX IMVI melanoma; -35.8% (active) in the experiment with SK-MEL-28 melanoma; -34% (active) with SK-MEL-2 melanoma; 18% with EKVX NSCLC. Further, the growth is 24.6% with SN12C renal; 17.7% with UO-31 renal; 0.0625% (active) in the experiment with TK-10 renal; 10% with ACHN renal; 11.3% in the experiment with CAKI-1 renal; 92.8% in the experiment on A498 renal. The growth was -16% (active) in the experiment on CCRF-CEM leukemia and -20.6% (active) in the experiment on MOLT-4 leukemia.
For `C=C1CC[C@H](C(=C)C)[C@H]2C=C(C)C(=O)C3=C(C(=O)[C@@](C)(O)C3)[C@H]12`, the growth is -80.8% (active) in the experiment on HCT-15 colon; -37.6% (active) with HT29 colon; -71% (active) in the experiment on SNB-75 CNS; -90.9% (active) with SNB-19 CNS; -95.9% (active) in the experiment on U251 CNS; -73.2% (active) in the experiment with PC-3 prostate. Further, the growth in the experiment with SK-MEL-5 melanoma was -90.4% (active); in the experiment with UACC-62 melanoma, -53.5% (active); in the experiment on LOX IMVI melanoma, -75.9% (active); in the experiment on SK-MEL-28 melanoma, -89.2% (active); in the experiment with SK-MEL-2 melanoma it was -88.6% (active); in the experiment with EKVX NSCLC it was -78.5% (active). The growth in the experiment on SN12C renal was -50.8% (active); in the experiment with UO-31 renal, -99.8% (active); in the experiment with TK-10 renal, -97% (active); in the experiment on ACHN renal, -98.3% (active); in the experiment on CAKI-1 renal, -78.9% (active); in the experiment with A498 renal, -93.2% (active). In the experiment with CCRF-CEM leukemia, the growth was -5.05% (active).
As for `CCOC(=O)CNC(=O)CN(Cc1ccccc1)C(=O)[C@@]1(C)CCC[C@]2(C)[C@H]3CC4C(C(C)C)=C[C@]3(CC[C@H]21)[C@@H]1C(=O)CCC(=O)[C@H]41`, the growth in the experiment on HCT-15 colon was 17.6%; in the experiment on HT29 colon, 41.1%; in the experiment on SNB-75 CNS, 86.2%; in the experiment on SNB-19 CNS, 81.1%; in the experiment with U251 CNS, 63.8%; in the experiment with PC-3 prostate it was 35.3%. The growth in the experiment with SK-MEL-5 melanoma was 68.6%; in the experiment on UACC-62 melanoma it was 38.9%; with LOX IMVI melanoma, -75.1% (active); in the experiment on SK-MEL-28 melanoma, 62.7%; in the experiment with SK-MEL-2 melanoma, 47.4%; in the experiment with EKVX NSCLC, 66.2%. For the same compound, the growth with SN12C renal is 50%; in the experiment with UO-31 renal, 47.9%; in the experiment with TK-10 renal, 98.1%; in the experiment on ACHN renal, 52.9%; in the experiment on CAKI-1 renal, 81.3%; with A498 renal, 120%. In addition, the growth was 16.4% with CCRF-CEM leukemia and 15.8% in the experiment with MOLT-4 leukemia.
Consider `Cc1noc2c(Cc3ccccc3)nn(CC(=O)N/N=C/c3ccc(Br)cc3)c(=O)c12`, for which the growth in the experiment on HCT-15 colon is 76.5%; in the experiment on HT29 colon it was 71.1%; in the experiment with SNB-75 CNS it was 35.3%; with SNB-19 CNS, 75.4%; in the experiment on U251 CNS it was 18.4%; in the experiment with PC-3 prostate, 82.7%. Besides, the growth is 85.5% with SK-MEL-5 melanoma; 79.7% in the experiment on UACC-62 melanoma; 45.9% with LOX IMVI melanoma; 99.5% with SK-MEL-28 melanoma; 106% in the experiment with SK-MEL-2 melanoma; 65.8% in the experiment with EKVX NSCLC. In addition, the growth in the experiment with SN12C renal was 8.51% (active); in the experiment with UO-31 renal it was -32.3% (active); with TK-10 renal, 17.8%; with ACHN renal it was 6.21% (active); with CAKI-1 renal it was 58.4%; in the experiment with A498 renal, -62.4% (active). For the same compound, the growth is 96.8% in the experiment with CCRF-CEM leukemia and 93.9% with MOLT-4 leukemia.
In the case of `Nc1nc(Nc2ccc(Cl)cc2)nn1Cc1cccc(Br)c1`, the growth was 29.9% in the experiment on HCT-15 colon; 54.1% with HT29 colon; 69.9% in the experiment on SNB-75 CNS; 57.2% with SNB-19 CNS; 58.6% in the experiment with U251 CNS; 22.9% with PC-3 prostate. Also, the growth in the experiment with SK-MEL-5 melanoma was 47.4%; with UACC-62 melanoma, 29.9%; in the experiment with LOX IMVI melanoma it was 13.7%; with SK-MEL-28 melanoma it was 44.8%; in the experiment with SK-MEL-2 melanoma, 27.2%; in the experiment with EKVX NSCLC, 22.3%. Moreover, the growth is 41.1% in the experiment with SN12C renal; 18.2% in the experiment with UO-31 renal; 61.1% in the experiment with TK-10 renal; 22.8% in the experiment on ACHN renal; 26.9% with CAKI-1 renal; -1.15% (active) in the experiment on A498 renal. Besides, the figures for the growth with CCRF-CEM leukemia and in the experiment on MOLT-4 leukemia were 34.3% and 20.1%, respectively.
In the case of `O=C(Nc1cccc(-c2cn(-c3ccc4oc(=O)ccc4c3)nn2)c1)Nc1cc(C(F)(F)F)cc(C(F)(F)F)c1`, the growth in the experiment with HCT-15 colon was 19%; in the experiment with HT29 colon it was 44.9%; in the experiment with SNB-75 CNS, 17.8%; in the experiment with SNB-19 CNS, 27.4%; in the experiment with U251 CNS, 13.4%; in the experiment on PC-3 prostate it was 27.7%. For the same compound, the growth with SK-MEL-5 melanoma is 2.67% (active); in the experiment with UACC-62 melanoma it was 11.3%; in the experiment on LOX IMVI melanoma it was 17.2%; in the experiment with SK-MEL-28 melanoma, 22.5%; with SK-MEL-2 melanoma it was 29.6%; with EKVX NSCLC it was 13.5%. For the same compound, the growth is 24.6% in the experiment with SN12C renal; 30.9% in the experiment on UO-31 renal; 50.9% in the experiment with TK-10 renal; 12.5% in the experiment with ACHN renal; 36.2% in the experiment with CAKI-1 renal; 19.6% with A498 renal. Moreover, the growth is 27.1% with CCRF-CEM leukemia and 11.7% in the experiment with MOLT-4 leukemia.
